This is a sample that favours compounds with a hit; in the whole collection about 2.3% have one here.
GLP1R inv ag – acts as inverse agonist at human GLP-1 receptor | P43220 | HEK293 GLP-1R CRE-luciferase, luminescence, 24 h; GLP-1R form is constitutively active | Potency, µM (highest dose often 38.3 µM), actives largely listed as inhibitors | hit rate 1.6% among 410,000; note: nearly all actives have a fitted effect of over 55% in size
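Inverse agonism was detected as reduced cAMP-driven luciferase luminescence after 24 h compound treatment. The cells were HEK293 clones expressing constitutively active human GLP-1R with the reporter. Reporter-only and GPR119 cell lines served as counterscreen controls.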
PTHR1 agonist – activates the human parathyroid hormone receptor PTHR1; AID 743266; HEK293 GP2 PTHR1 cells, GloSensor cAMP luminescence, 1 h; Potency, µM (top dose mostly 115 µM), actives largely listed as activators; Q03431; hit rate 0.075% among 410,000; note: nearly all actives have a fitted effect of over 55% in size
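HEK-293-derived GP2 cells expressing PTHR1 and a GloSensor cAMP reporter, 3,000/well, plated overnight, given luciferin plus IBMX (each 0.5 mM as added) for 1 h at 37 °C, then compound for 1 h at 37 °C. Luminescence was read after 15 min at room temperature.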
GLS inhibitor – blocks human kidney-isoform glutaminase activity. O94925. GLS enzymatic activity, qHTS titration. Potency, µM (top dose mostly 45.5 µM), most hits filed as inhibitors. hit rate 0.21% among 410,000. AID 624170
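Human kidney-isoform GLS in 45 mM KH2PO4 pH 8.2, 0.02% Tween-20, with compound, started with 1mM L-Glutamine (added stock). Glutamate oxidase/HRP/Amplex red coupled fluorescence read at start and after 30 min at RT.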
GLP-1R agonist – activates the human GLP-1 receptor; AID 624172; hit rate 0.007% among 380,000; P43220; Potency, µM (highest dose often 45.6 µM), actives largely listed as activators; HEK293 GLP-1R CRE-luciferase, luminescence, 4-6 h; cells express a hypersensitive GLP-1R form
ALOX12 inh – inhibitors of human 12S-lipoxygenase ALOX12; Potency, µM (highest dose often 108 µM), hits mostly inhibitors; purified 12hLO, xylenol orange hydroperoxide absorbance; hit rate 1.1% among 580,000; P18054
Target sequence (P18054 whole entry, looked up): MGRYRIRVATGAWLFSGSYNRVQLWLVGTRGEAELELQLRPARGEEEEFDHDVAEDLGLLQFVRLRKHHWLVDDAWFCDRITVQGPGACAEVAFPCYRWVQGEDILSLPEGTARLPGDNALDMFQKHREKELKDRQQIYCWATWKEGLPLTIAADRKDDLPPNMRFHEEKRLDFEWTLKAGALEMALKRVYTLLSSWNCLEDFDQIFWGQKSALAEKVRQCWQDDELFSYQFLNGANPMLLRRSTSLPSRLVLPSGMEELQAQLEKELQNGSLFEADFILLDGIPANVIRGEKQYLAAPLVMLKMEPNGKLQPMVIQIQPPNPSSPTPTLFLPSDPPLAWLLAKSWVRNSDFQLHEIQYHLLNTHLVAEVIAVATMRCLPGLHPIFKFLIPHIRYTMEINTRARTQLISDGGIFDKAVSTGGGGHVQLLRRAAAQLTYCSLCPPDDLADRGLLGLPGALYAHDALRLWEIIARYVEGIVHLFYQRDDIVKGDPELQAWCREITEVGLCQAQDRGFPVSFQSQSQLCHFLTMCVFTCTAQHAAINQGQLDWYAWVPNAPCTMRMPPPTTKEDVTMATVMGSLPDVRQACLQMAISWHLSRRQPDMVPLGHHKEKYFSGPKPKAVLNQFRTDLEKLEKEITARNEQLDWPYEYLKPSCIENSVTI
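Purified human 12hLO at 150 nM in 25 mM Hepes, 0.01% Triton X-100, pH 7.0, preincubated 15 min at room temperature with compound. Reaction started with 40 uM arachidonic acid, 30 min at room temperature. Hydroperoxide measured by Fe-xylenol orange, 573/405 nm absorbance ratio.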
Glioma ERSR ind – inducers of ER stress response in human glioma cells; AID 602332; hit rate 0.02% among 420,000; Potency, µM, actives largely listed as activators; U87-MG GRP78 promoter luciferase reporter, 16 h; note: series mostly up to about 76 µM; nearly all actives have a fitted effect of over 35% in size
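Stably transfected U87-MG human glioma cells carrying a GRP78-based luminescent sensor were seeded at 1000 cells/well, pin-dosed with compounds and incubated 16 h. Luciferase reagent was then added, and end-point luminescence was read after 10 min at room temperature.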
A number is an active result; [ ] = remark or other dose. Calls come from the whole dose curve; as a rule, active = well fitted curve in the direction sought with a large enough effect; inconclusive = small, poorly fitted or top-dose-only effect, or another doubt; inactive = no such curve, though single readings can be large; an effect the other way counts as inactive or inconclusive.

What do the screens show for `CCOc1ccccc1C(=O)N[C@H](C(=O)Nc1nc2c(s1)CCCC2)C(C)C`?
GLP1R inv ag: 10µM; PTHR1 agonist: inactive; GLS inhibitor: inactive; GLP-1R agonist: inactive; ALOX12 inh: inactive; Glioma ERSR ind: inactive

What do the screens show for `COc1ccc(NC(=S)Nc2ccccn2)cc1`?
GLP1R inv ag: inconclusive; PTHR1 agonist: inactive; GLS inhibitor: inactive; GLP-1R agonist: inactive; ALOX12 inh: inactive; Glioma ERSR ind: inactive

What do the screens show for `Cc1ccc(O)c(CNc2cnc3ccccc3c2)c1`?
GLP1R inv ag: inconclusive; PTHR1 agonist: inactive; GLS inhibitor: inactive; GLP-1R agonist: inactive; ALOX12 inh: inactive; Glioma ERSR ind: inactive

What do the screens show for `c1ccc(-c2csc(NC3CCCCC3)n2)cc1`?
GLP1R inv ag: inconclusive; PTHR1 agonist: inactive; GLS inhibitor: inactive; GLP-1R agonist: inactive; ALOX12 inh: inconclusive; Glioma ERSR ind: inactive

How did CN1CCCCC12Cc1ccccc1CN([S+](=O)([O-])c1ccccc1)C2 (configuration not stated) do in these assays?
ALOX12 inh: inactive[6.33 µM]

How did Cc1ccc(-c2nnn(Cc3coc(-c4ccccc4)n3)n2)cc1 do in these assays?
ALOX12 inh: inactive

What do the screens show for `COc1ccc(-c2csc3nc[nH]c(=O)c23)cc1OC`?
GLP1R inv ag: inactive; PTHR1 agonist: inactive; GLS inhibitor: inactive; GLP-1R agonist: inactive; ALOX12 inh: inactive; Glioma ERSR ind: inactive

How did CC1(C)CC[C@]2(C(=O)n3ccnc3)CC[C@]3(C)[C@H](C(=O)C=C4[C@@]5(C)C=C(C#N)C(=O)C(C)(C)[C@@H]5CC[C@]43C)[C@@H]2C1 do in these assays?
GLP1R inv ag: 2.51µM; PTHR1 agonist: inactive; GLS inhibitor: 10µM; GLP-1R agonist: inactive; ALOX12 inh: inconclusive; Glioma ERSR ind: inactive

How did COc1cccc(Nc2nc(-c3sc(NC(=O)c4ccco4)nc3C)cs2)c1 do in these assays?
GLP1R inv ag: inconclusive; PTHR1 agonist: inconclusive; GLS inhibitor: inactive; GLP-1R agonist: inactive; ALOX12 inh: 6.3µM; Glioma ERSR ind: inactive

What do the screens show for `O=C(NCc1ccc(F)cc1)C1CCN(S(=O)(=O)c2ccc3c(c2)OCCCO3)CC1`?
GLP1R inv ag: inactive; PTHR1 agonist: inactive; GLS inhibitor: inactive; GLP-1R agonist: inactive; ALOX12 inh: inactive; Glioma ERSR ind: inactive

Results for Oc1ccc(Br)cc1CNc1cnc2ccccc2c1 ?
GLP1R inv ag: 11.2µM; PTHR1 agonist: inactive; GLS inhibitor: inactive; GLP-1R agonist: inactive; ALOX12 inh: inactive; Glioma ERSR ind: inactive

What do the screens show for `O=C(CON=C1c2ccccc2-c2ccccc21)NC12CC3CC(CC(C3)C1)C2`?
GLP1R inv ag: 1µM; PTHR1 agonist: inactive; GLS inhibitor: inactive; GLP-1R agonist: inactive; ALOX12 inh: inactive; Glioma ERSR ind: inactive

What do the screens show for `Cc1c2ccccc2cc(Cc2ccccc2)[n+]1C`?
GLP1R inv ag: inactive; PTHR1 agonist: inactive; GLS inhibitor: inactive; GLP-1R agonist: inactive; ALOX12 inh: 5.6µM; Glioma ERSR ind: inactive

Results for Cc1cc(C)n(-c2nc(NCC(C)O)c3c4c(sc3n2)CCCC4)n1 (configuration not stated) ?
GLP1R inv ag: 2.82µM; PTHR1 agonist: inactive; GLS inhibitor: inactive; GLP-1R agonist: inactive; ALOX12 inh: inconclusive; Glioma ERSR ind: inactive

What do the screens show for `COc1cc(CCc2ccccc2)c(C(=O)O)c(O)c1CC=C(C)C`?
GLP1R inv ag: 10µM; PTHR1 agonist: inactive; GLS inhibitor: inactive; GLP-1R agonist: inactive; ALOX12 inh: inconclusive; Glioma ERSR ind: inactive

What do the screens show for `O=C(Nc1ccc(Cl)c(-c2nc3cnccc3o2)c1)c1cc2ccccc2o1`?
ALOX12 inh: inactive

What do the screens show for `COc1ccccc1NS(=O)(=O)c1cc(NC(=O)C(C)(C)C)ccc1N1CCOCC1`?
GLP1R inv ag: inactive; PTHR1 agonist: inactive; GLS inhibitor: inactive; GLP-1R agonist: inactive; ALOX12 inh: inactive; Glioma ERSR ind: inactive

How did O=c1[nH]c2ccc(-c3csc(NC4CCCC4)n3)cc2o1 do in these assays?
ALOX12 inh: 6.31µM

Results for CN(c1ccccc1)S(=O)(=O)c1cccc(C(=O)NCCc2ccc(O)c(O)c2)c1 ?
GLP1R inv ag: inactive; PTHR1 agonist: inactive; GLS inhibitor: 3.5µM; GLP-1R agonist: inactive; ALOX12 inh: inconclusive; Glioma ERSR ind: inconclusive

How did COc1ccccc1-c1cncnc1Nc1ccccc1 do in these assays?
ALOX12 inh: 40µM; Glioma ERSR ind: inactive

What do the screens show for `Cc1ccc(-n2c(-c3ccccc3)n[nH]c2=S)c(C)c1`?
GLP1R inv ag: inconclusive; PTHR1 agonist: inactive; GLS inhibitor: inactive; GLP-1R agonist: inactive; ALOX12 inh: inconclusive; Glioma ERSR ind: inactive

What do the screens show for `CCn1c(SCc2nc(-c3ccccc3)oc2C)nc2c(=O)[nH]cnc21`?
ALOX12 inh: inactive

Results for CN(Cc1ccc(Cl)c(Cl)c1)C(C(=O)NC1CC1)c1ccccc1 (configuration not stated) ?
ALOX12 inh: inactive

Results for CNc1nc(-c2ccccc2C)nc2ccccc12 ?
ALOX12 inh: 40µM; Glioma ERSR ind: inactive

What do the screens show for `Cc1ccc(/C=C/c2ccc(N(C)C)cc2)[n+](C)c1`?
GLP1R inv ag: inconclusive; PTHR1 agonist: inactive; GLS inhibitor: inactive; GLP-1R agonist: inactive; ALOX12 inh: inconclusive; Glioma ERSR ind: inactive

How did COc1cc(CNc2ccc(N3CCN(C(C)=O)CC3)cc2)ccc1OCc1ccccc1 do in these assays?
GLP1R inv ag: inactive; PTHR1 agonist: inactive; GLS inhibitor: 13µM; GLP-1R agonist: inactive; ALOX12 inh: inconclusive; Glioma ERSR ind: inactive

Results for CC1CC(C)CN(c2ccc(C(=O)NCc3ccc4c(c3)OCO4)cc2[N+](=O)[O-])C1 (configuration not stated) ?
GLP1R inv ag: 11.2µM; PTHR1 agonist: inactive; GLS inhibitor: inactive; GLP-1R agonist: inactive; ALOX12 inh: inactive; Glioma ERSR ind: inactive

What do the screens show for `CCc1ccc(OCC(=O)NC(NC(=S)Nc2ccccc2)C(Cl)(Cl)Cl)cc1` (configuration not stated)?
GLP1R inv ag: 3.98µM; PTHR1 agonist: inactive; GLS inhibitor: inactive; GLP-1R agonist: inactive; ALOX12 inh: inactive; Glioma ERSR ind: inactive

What do the screens show for `CCCc1cnc(NCCNCC(O)COc2ccc(Cl)c(Cl)c2)nc1` (configuration not stated)?
GLP1R inv ag: 5µM; PTHR1 agonist: inactive; GLS inhibitor: inactive; GLP-1R agonist: inactive; ALOX12 inh: inconclusive; Glioma ERSR ind: inactive

How did COC(=O)C1=C(C)N(Cc2ccc(Cl)cc2)C(=S)NC1c1ccc(OC)cc1 (configuration not stated) do in these assays?
ALOX12 inh: 40µM
